Experimental findings from PubChem BioAssay AID1985 (Southern Research Specialized Biocontainment Screening …, 2009) are described below.

The structures appear in SMILES notation. In all, about 2,300 compounds went through this assay and about 1,000 (43%) were called active. The rule behind the calls is not given here. The set was probably picked from earlier hits. The list shows a part of the results. Measured potencies and affinities stand elsewhere.

A short description of this test: modified counter assay using GFP fluorescence, PhoP regulon inhibitor project, dose response (AID 1985). The settings on record: S. Typhi, 4 h; series mostly up to 150 µM.
Turning to `O=C(O)CC/C(=C\c1ccccc1[N+](=O)[O-])c1nc2ccccc2s1`, the call was inactive.

In the case of `O=C(OCc1nc2ccccc2s1)c1ccco1`, the compound was called inactive.

In the case of `O=C1CCCC(=O)N1c1ccc(N2CCOCC2)c([N+](=O)[O-])c1`, the outcome was inactive.

As for `CCn1cc(C(=O)NCCc2ccccc2)c(=O)c2cc(F)c(N3CCN(C)CC3)cc21`, the compound was called inactive. Take `CN(C)CCN1C(=O)C(O)=C(C(=O)c2cc3ccccc3o2)C1c1ccccn1` (stereo not given): the call was inactive. Turning to `O=C(Cn1nc(Cc2ccncc2)c2ccccc2c1=O)Nc1cccnc1Cl`, the call was inactive. Regarding `COc1ccc(N(CCCN2C(=O)c3cccc4cccc(c34)C2=O)C(=O)c2cccnc2)cc1`, the call was inactive. For the compound `O=C(c1ccco1)N1CCCN(Cc2nc(-c3ccc4c(c3)OCO4)no2)CC1`, the compound was called inactive. With `O=C(NCc1ccc2c(c1)OCO2)c1ccc2c(c1)C(=O)N(Cc1cccnc1)C2=O`, the compound was classed as inactive.

As for `C1CCC(n2nnnc2CN2CCN(C3CCCC3)CC2)CC1`, the compound was classed as inactive. On to `CCN(CC)CCOC(=O)c1ccc(N/C=C(/C#N)c2nc(-c3ccc(OC)c(OC)c3)cs2)cc1`, for which the result was inactive. For the compound `Cc1ccc(-n2ncc3c(=O)[nH]cnc32)c(C)c1`, the call was inactive.

Take `O=C(Nc1cccc(OCC(=O)N2CCOCC2)c1)c1cccc([N+](=O)[O-])c1`: the call was inactive.

In the case of `N/C(=N\OC(=O)N1CCOCC1)c1ccccc1`, the compound was classed as inactive. For `O=C1c2ccccc2C(=O)C1(CO)c1ccc(OC(F)F)cc1`, the result was inactive. On to `Cc1nnc(SCC(=O)Nc2cc(S(=O)(=O)N3CCCC3)ccc2Cl)s1`, for which the result was inactive. As for `COc1ccc(C)cc1S(=O)(=O)N1CCCC(C(=O)NCC2CCCO2)C1` (stereo not given), the entry is “inactive”; as for `COC(=O)C1=C(C(=O)OC)SC(=C2C(=S)C(C)(C)N(C(=O)C3CC3)c3ccccc32)S1`, “inactive”. `O=C(NCC1CC1)Nc1cccs1`: the call was inactive.

Regarding `CC(C)(C)NC(=O)NC(=O)COC(=O)CCC1CCCC1`, the compound was called inactive. Regarding `Cc1c(C(=O)O)oc2c3c(ccc12)OCCO3`, the outcome was inactive.

Regarding `c1ccc(CNc2nc(N3CCN(Cc4ccccc4)CC3)nc3ccccc23)cc1`, the compound was called inactive. In the case of `CC(Nc1nc(N2CCCCC2)nc2ccccc12)c1ccccc1` (stereo not given), the call was inactive. For `COc1ccc(N2CCN(C(CNC(=O)c3ccc4c(c3)OCO4)c3ccco3)CC2)cc1` (stereo not given), the compound was called inactive.

`COc1ccc(C(CC(=O)O)NC(=O)C2CCCCC2)cc1` (stereo not given): the call was inactive. As for `CCCOc1ccc(-c2cn3ccccc3n2)cc1`, the entry is “inactive”; as for `COC(=O)c1ccc(NC(=O)c2ccccc2N(C)S(=O)(=O)c2ccccc2)cc1`, “inactive”; as for `Cc1cccc(N2CCN(C(=O)CCN3C(=S)NC(C)(C)CC3C)CC2)c1C` (stereo not given), “inactive”. Consider `CC(C)OCCCn1c(=S)[nH]c2cc3c(cc2c1=O)OCO3`, for which the outcome was inactive. The value for `O=C(NCc1ccccn1)c1nc(Cn2ccc([N+](=O)[O-])n2)no1` was “inactive”.
